Source: PubChem (National Center for Advancing Translational Sciences (NCATS))
Hits are enriched below; roughly 0.39% of the tested compounds scored in any of these assays.
PKM2 act: activators of human pyruvate kinase M2 | purified PKM2, Kinase-Glo ATP luminescence, activation; response scale: 0% is enzyme alone, no compound | Potency, µM (highest dose often 57.5 µM), for the others: at the highest dose activation, actives largely listed as activators | 260,000 tested, 0.34% active | AID 1631; also: % is scaled to controls: 0 for no effect and ±100 for the full control effect; nearly all actives have a fitted effect of over 55% in size
Target sequence (P14618 whole entry, looked up): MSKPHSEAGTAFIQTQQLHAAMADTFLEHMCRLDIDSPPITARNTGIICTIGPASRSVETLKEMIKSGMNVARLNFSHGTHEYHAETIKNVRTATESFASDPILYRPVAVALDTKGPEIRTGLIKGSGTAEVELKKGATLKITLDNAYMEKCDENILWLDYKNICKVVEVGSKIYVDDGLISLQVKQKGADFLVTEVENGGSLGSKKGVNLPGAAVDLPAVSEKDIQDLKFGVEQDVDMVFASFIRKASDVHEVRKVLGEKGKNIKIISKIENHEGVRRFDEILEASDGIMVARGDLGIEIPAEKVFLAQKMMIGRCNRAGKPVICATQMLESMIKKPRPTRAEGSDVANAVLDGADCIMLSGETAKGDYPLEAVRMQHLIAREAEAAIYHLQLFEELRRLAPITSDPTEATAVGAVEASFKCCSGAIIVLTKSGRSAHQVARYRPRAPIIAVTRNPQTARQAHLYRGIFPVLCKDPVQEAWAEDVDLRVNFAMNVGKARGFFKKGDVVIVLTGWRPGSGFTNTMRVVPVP
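Kinase-Glo luminescence reports ATP generated from ADP (0.1 mM) and PEP (0.5 mM) by purified hPK-M2 after 1 h at room temperature, pH 7.2 imidazole buffer; intermediate enzyme activity allows detecting inhibitors and activators.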
TSG101-PTAP inh: blocks PTAP/TSG101 interaction to inhibit HIV-1 budding | Fluorescence polarization, FITC-PTAP peptide / Tsg101 binding | 340,000 tested, under 10 active | Q99816 | Potency, µM (titrated, usually from 115 µM), for inactives: top-dose activity change, negative = inhibition, usual class: inhibitors; active = well fitted inhibition curve with a large enough effect in the main read-out, with a control signal flat, not every such curve was filed as active; inconclusive = small, poorly fitted or top-dose-only effect, or effect the other way, or a change in a side signal; inactive = no such curve, though single readings can be large or run the other way; also: % of control where 0% means no effect
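Tsg101 binding domain (10 uM final) was mixed with compound and a FITC-labeled PTAP peptide (50 nM final) in HEPES pH 7.5 buffer with NaCl, Tween 20, EDTA and TCEP; fluorescence polarization was read after 20 min at r.t.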
AT treatment: potential ataxia-telangiectasia treatments restoring KAP-1 phosphorylation | F2112 A-T fibroblasts, KAP-1 phosphorylation AlphaLISA; neocarzinostatin DNA damage 30 min before lysis | Potency, µM (doses to about 57.5 µM), without a hit: top-dose activation, hits mostly activators | 320,000 tested, 0.19% active; also: % of control where 0% means no effect; nearly all actives have a fitted effect of over 45% in size
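hTERT-immortalized A-T patient fibroblasts (F2112), 500 cells/well in OPTI-MEM, 1% FBS, got compounds for 60 min, then NCS for 30 min at 37C. Lysates were then assayed for phospho-KAP-1 by AlphaLISA (anti-pKAP1 donor, anti-KAP1 acceptor beads), 6 hr at 25C.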
Pin1 inh: human Pin1 inhibition | Pin1 FP peptide displacement, HiFluor488, 10 min | Potency, µM (series often up to 115 µM), for the others: at the highest dose activity, negative = inhibition, most hits filed as inhibitors | 390,000 tested, 0.009% active; active = well fitted inhibition curve with a large enough effect in the polarisation, with a control signal flat, not every such curve was filed as active; inconclusive = small, poorly fitted or top-dose-only effect, or effect the other way, or a change in a side signal; inactive = no such curve, though single readings can be large or run the other way; the % refers to the polarisation; also: % is scaled to controls: 0 for no effect and ±100 for the full control effect
Target sequence (Q13526 whole entry, looked up): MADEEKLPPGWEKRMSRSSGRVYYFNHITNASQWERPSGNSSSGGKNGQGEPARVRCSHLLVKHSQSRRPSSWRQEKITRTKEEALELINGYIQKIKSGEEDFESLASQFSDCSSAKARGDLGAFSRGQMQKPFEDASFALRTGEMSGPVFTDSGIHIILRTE
* = called active by the depositor; ? = inconclusive; / = not tested or not shown; [ ] = another dose, or the depositor's remark. Unless noted, calls follow the shape of the dose curve; as a rule, active = well fitted activation curve with a large enough effect; inconclusive = small, poorly fitted or top-dose-only effect; inactive = no such curve, though single readings can be large or run the other way. Potency is read from the fitted curve at half-maximal effect.

SMILES	PKM2 act	TSG101-PTAP inh	AT treatment	Pin1 inh
O=C(CN1CCN(S(=O)(=O)c2ccc3c(c2)OCCO3)CC1)Nc1cccc(F)c1	/	-5.6%	14.0%	-3.5%
CCOC(=S)SCc1cn2ccccc2n1	16.0%	-2.9%	-1.8%	1.3%
COc1ccc(C2c3c(N)nc(CCCc4ccccc4)nc3Oc3ccc4ccccc4c32)cc1OC (stereo not drawn)	/	/	/	20.3%
COc1cc(-c2ccc3ncnc(NCc4cccs4)c3c2)cc(OC)c1OC	/	/	/	31.1%
CNC(=O)c1ccc2nc(-c3cccc(C)c3)c(-c3cccc(C)c3)nc2c1	/	/	/	8.2%
C=CCn1c2ccccc2c(=O)c2cc(C#CC[C@@H](C)O)ccc21	/	-5.5%	20µM*	-1.8%
CCCCC(O)C(=O)Nc1cc(C(F)(F)F)ccc1Cl (stereo not drawn)	/	/	/	-1.7%
OC1(CC#CCN2CCCCC2)c2ccccc2-c2ccccc21	4.4%	-4.0%	3.55µM*	-2.3%
Cc1cc(C)c2c(=O)n(CC(=O)N3CCC(Cc4ccccc4)CC3)sc2n1	1.58µM*	/	5.0%	/
O=C(CSc1nc2ccccc2n1Cc1ccccc1Cl)N/N=C/c1ccccc1C(=O)O	25.1µM*	-4.7%	10.9%	7.6%
COc1ccc(CCNC(=O)CSc2ccc3ccccc3c2)cc1OC	0.0%	-2.3%	-6.5%	9.9%
O=C1CC(Sc2nnc(-c3ccccc3O)o2)C(=O)N1c1ccccc1 (stereo not drawn)	11.2%	-3.5%	1.5%	-0.2%
[N-]=[N+]=CC(=O)C(Cc1ccccc1)N1C(=O)c2ccccc2C1=O (stereo not drawn)	11.2µM*	-6.3%	-3.4%	1.6%
O=C(NCc1nnc(-c2cc3ccccc3[nH]2)o1)c1ccccc1	/	/	/	3.2%
N#Cc1nc(Nc2cccc3ccccc23)nc(NC2CCCC2)n1	/	/	/	14.2%
Cc1ccc(N2CCN(S(=O)(=O)c3ccc4c(c3)CC(=O)N4)CC2)cc1	/	/	/	21.3%[230 µM]
CCC(C)Sc1ccc(-c2nc3cnccn3c2NC2CCCCC2)cc1 (stereo not drawn)	/	/	22.4µM*	6.2%
Cc1cccc(C2=NN(c3ccc(Br)cc3)[C@@H](C(=O)N3CCOC3=O)[C@@H]2c2ccc(F)cc2)c1	-3.0%	2.1%	17.8µM*	6.8%
Cc1cc(C(=O)CSc2nc3ccc(Cl)cc3[nH]2)c(C)n1C	15.8µM*	-6.1%	6.1%	10.8%
COc1ccc(-c2nc3cnccn3c2NCc2ccccc2)cc1SC1CCCCC1	/	5.5%	?	36.6%
O=C(O)/C=C/c1cc(F)c(S(=O)(=O)N2CCN(S(=O)(=O)c3ccc4c(c3)OCCO4)CC2)cc1F	/	/	/	2.7%
O=S(=O)(c1cccc(Br)c1)N1CCN(S(=O)(=O)c2ccc3c(c2)OCCO3)CC1	/	-0.8%	4.1%	8.3%
COc1ccccc1C1CC(c2ccco2)=NN1c1ccccc1 (stereo not drawn)	10.1%	0.0%	20µM*	29.9%
Cc1noc(C)c1-c1ccc2ncnc(NCc3ccco3)c2c1	/	/	/	-4.7%
CC1=NN(C(C#N)c2ccc([N+](=O)[O-])cc2)C(C)(C)C1 (stereo not drawn)	2.6%	1.9%	3.55µM*	-0.3%
SMILES	PKM2 act	TSG101-PTAP inh	AT treatment	Pin1 inh
CN1CCN(C2=C(NS(=O)(=O)c3cccs3)C(=O)c3ccccc3C2=O)CC1	0.7%	-4.4%	7.0%	-2.1%
Cc1ccc(NS(=O)(=O)c2cc3c4c(cccc4c2)C(=O)NC3=O)cc1	1.0%	-3.8%	2.0%	2.5%
COc1ccc(CN2CNc3nc4ccccc4n3C2)cc1	1.0%	-3.6%	/	-3.4%
FC(F)(F)c1cccc(OCC2CNC(=S)O2)c1 (stereo not drawn)	6.2%	-8.4%	10µM*	1.3%
CC(=O)Nc1ncc2c(n1)CC(c1ccco1)CC2=O (stereo not drawn)	-1.7%	-4.3%	2.0%	-2.8%
COc1cccc(C2=CC(c3ccccc3O)NC(C)(C)N2)c1 (stereo not drawn)	/	/	/	4.5%
CCCCCCSc1cc(-c2nc3cnccn3c2NCc2ccccc2)ccc1OC	/	2.7%	17.8µM*	29.7%
Cc1cc(C)n(-c2n[nH]c(=O)c3ccccc23)n1	7.4%	-3.9%	17.8µM*	-4.6%
CO/N=C(\Cn1ncc(N2CCCC2)c(Cl)c1=O)c1ccc(Cl)cc1	14.1µM*	-4.5%	5.1%	0.1%
OC1(C#CCCN2CCCCC2)c2ccccc2-c2ccccc21	1.0%	-7.8%	-0.7%	-0.6%
Cc1ccc(S(=O)(=O)N2CCN(c3cnn(C)c(=O)c3Cl)CC2)cc1	20µM*	2.5%	0.1%	-10.8%
CCCCNc1c(-c2ccc(OC)c(SC3CCCCC3)c2)nc2cnccn12	/	4.4%	22.4µM*	24.7%
CCCCNc1c(-c2ccc(OC)c(SC3CCCCC3)c2)nc2cc(C)ccn12	/	-0.2%	31.6µM*	-0.8%
CCNc1cccc(S(=O)(=O)N2CCCN(S(=O)(=O)c3ccc4c(c3)OCCO4)CC2)c1	/	/	/	8.5%
CC(=O)Nc1ccc(S(=O)(=O)c2ccc(C)cc2)cc1	14.1µM*	-0.3%	3.8%	-0.2%
N#C/C(=C\c1cccnc1)C(=O)Nc1cccc(Cl)c1	5.62µM*	1.2%	-12.4%	11.5%
CCOC(=S)SCc1cn2ccc(C)cc2n1	7.94µM*	-3.8%	2.0%	2.9%
N#Cc1nc(Nc2cccc(C(F)(F)F)c2)nc(NC2CCCC2)n1	/	/	/	7.9%
Cc1cccc(CSc2nn3c(=O)c(C)nnc3s2)c1	10µM*	-2.3%	2.7%	-2.4%
CCC(=O)N(C)CCc1cc2c(c(OC)c1/C=N/Nc1ccc(C(=O)O)cc1)OCO2	8.3%	-2.7%	39.8µM*	-3.5%
COc1ccc(-n2c(-c3cccc(C)c3[N+](=O)[O-])n[nH]c2=S)cc1	11.2µM*	-5.5%	-0.5%	-5.3%
O=c1ccsn1Cc1ccccc1	5.01µM*	-11.3%	-0.1%	4.3%
COC(=O)[C@@]1(Cc2ccc(F)cc2)[C@H]2c3cc(C(=O)N4CCCC4)n(Cc4ccc(C)c(F)c4F)c3C[C@H]2CN1C(=O)c1ccccc1	-12.1%	/	/	/
CCOC(=O)CSc1nc2cc(OC)c(OC)cc2cc1C#N	/	/	/	10.9%
Nc1ccccc1S(=O)(=O)Nc1cccc2cccnc12	/	/	/	1.1%
COc1ccc(C2Nc3ccccc3C(=O)N2Cc2ccccc2)cc1COc1cccc(C(F)(F)F)c1 (stereo not drawn)	/	/	/	1.0%
COC(=O)[C@@]1(Cc2ccc(OC)cc2)[C@H]2c3cc(C(=O)N(C)C)n(Cc4ccc(C)o4)c3C[C@H]2CN1C(=O)c1ccccc1	8.91µM*	/	/	/
CCCCNc1c(-c2ccc(OC)c(SC3CCCCC3)c2)nc2ccc(Cl)cn12	/	0.4%	-6.7%	10.7%
Cn1c2cc(B(O)O)sc2c2cnn(Cc3ccc(F)cc3F)c(=O)c21	/	/	3.2%	/
C=CCn1c2ccccc2c(=O)c2cc(C#CC3(O)CCCCC3)ccc21	7.9%	-2.3%	25.1µM*	20.3%
